Screening results from PubChem.
The list is not random: actives were taken first. Their share in the collection is about 1.7%.
PfHsp40 rescue – restores yeast growth despite PfHsp40 toxicity; AID 504582; growth rescue, % at 12.5 µM; 0.68% of 340,000 active; S. cerevisiae expressing PfHsp40, growth rescue, ATP luminescence; in the data active means growth rescue above about 28%, passing the limit was not always enough;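 further: yeast W303a lacking pdr1 and pdr3 grown in galactose medium; growth measured after three days at 30 °C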
PrP 5UTR inh – inhibition of PrP 5' UTR reporter expression | cell-based PrP 5' UTR mRNA reporter, plate reader | inhibition, % (test concentration not listed) | 0.35% of 340,000 active | AID 488862; in the data active means inhibition above about 52%; further: 0 = median of the neutral control wells
PrPC TRFRET – cell surface PrPC inhibition, primary TR-FRET screen; 0.43% of 370,000 active; inhibition, % at 13.8 µM; P04156; TR-FRET read-out; in the data active means inhibition above about 24%; further: 0% = median of the test wells and 100% = reference compound wells
BJeLR viability – kills HRASV12-expressing BJeLR cells. BJeLR (HRASV12) viability, CellTiter-Glo ATP luminescence, 48 h. inhibition, % (test concentration not listed). 0.17% of 300,000 active. AID 1554; in the data active means inhibition above about 50%
PriA SSB inh – inhibitors of Klebsiella pneumoniae PriA binding to SSB C-terminal tail. inhibition, % at 33 µM. AID 1272365. 0.6% of 430,000 active. AlphaScreen SSBct-PriA binding, biotinylated peptide; in the data active means inhibition mostly above about 37%, no sharp cut-off; inactive means mostly below about 20%;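 further: plate controls were negative control peptide for no effect and reference peptide for full effect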
Y pestis TopoI – blocks Yersinia pestis topoisomerase I activity. 0.064% of 360,000 active. activity, % at 10 µM. Y. pestis Topo-I cleavage product accumulation, plate reader; in the data active means activity above about 50%, passing the limit was not always enough
The depositor's hits bear a star; x = not tested or not shown; ! = not active in a repeat.

SMILES | PfHsp40 rescue | PrP 5UTR inh | PrPC TRFRET | BJeLR viability | PriA SSB inh | Y pestis TopoI
O=C(c1ccc(Cl)c(Cl)c1)N1CCC(=O)N(C(COCc2ccc(Cl)cc2)Cc2ccccc2)CC1 (stereo not drawn) | 30* | -1 | 5 | -3 | -48 | 41
O=C(NCCSc1ccccc1)c1ccc(Br)cc1 | 16 | -89 | 2 | 0 | -34 | 6
Cc1cc(C)c(NC(=O)CSc2ccc(-c3ccccn3)nn2)c(C)c1 | -2 | -17 | -1 | -6 | 20 | 12
COc1ccc(S(=O)(=O)/N=C2\C=C(Nc3ccc(O)cc3)C(=O)c3ccccc32)cc1 | -1 | -118 | 56* | 51* | x | -32
CCOc1ccc(S(=O)(=O)NCCc2ccc3c(c2)CCCN3C)cc1 | x | x | x | x | 31 | x
CN(C(=O)c1ccc(NC(=O)Cc2ccc(NC(=O)C3CCN(C(=O)C4CCCC4)CC3)cc2)cc1)C1CC1 | 36* | -8 | -3 | x | -14 | 26
CC(=O)c1cccc(NC(=O)/C=C/c2ccc([N+](=O)[O-])s2)c1 | 0 | -44 | -3 | 63* | 16 | -28
CCn1nnc2c(N3CCN(C(=O)Nc4ccc(Cl)c(Cl)c4)CC3)ncnc21 | x | x | x | x | -5 | x
CN(C)CCCN(C(=O)c1ccc(S(=O)(=O)N2CCc3ccccc32)cc1)c1nc2ccc(F)cc2s1 | 0 | -22 | -7 | -3 | 46*! | 16
O=S(=O)(c1ccc(SCc2ccc(Cl)cc2)nc1)N1CCCC1 | 1 | -11 | 14 | x | -48 | 53*
O=C(Cc1csc(Nc2ccc(F)cc2)n1)N1CCN(C(=O)c2ccco2)CC1 | x | x | x | x | -6 | x
O=C(NCc1nnc(SCc2ccc(Cl)cc2Cl)o1)c1cccc(C(F)(F)F)c1 | x | x | x | x | 0 | x
CC(C)(C)C(=O)Nc1ccccc1C(=O)NCCCn1ccnc1 | 0 | -17 | 6 | -6 | 51* | -14
NC(=NOC(=O)Oc1ccccc1)c1ccc(Cl)cc1 | x | x | x | x | -9 | x
CCC(C)n1c(NC(=O)c2ccccc2)c(C#N)c2nc3ccccc3nc21 (stereo not drawn) | 0 | -8 | -1 | -7 | 58* | 7
O=C(NCC[C@H](O)c1ccccc1)c1ccc2nsnc2c1 | x | x | x | x | -8 | x
C=CCN(c1ccccc1)S(=O)(=O)c1cccc(C(=O)O)c1 | 0 | -7 | 1 | -19 | -9 | 0
CCC(=O)N1CCN(c2ccc(NC(=O)c3ccc([N+](=O)[O-])o3)cc2)CC1 | 0 | -10 | 11 | -4 | -2 | -2
CCCC(C)C(=O)Nc1nc(C)c(-c2csc(Nc3cc(OC)ccc3OC)n2)s1 (stereo not drawn) | 0 | 2 | -1 | 7 | 47* | -25
COc1cccc(COc2cn(C)c(C(=O)Nc3nc4ccccc4s3)cc2=O)c1 | x | x | x | x | -6 | x
Cc1cc(NC[C@H]2CCCO2)n2nc(C(F)(F)F)c(-c3ccccc3Cl)c2n1 | x | x | x | x | -13 | x
Cc1cc(C(=O)NNC(=S)NC(=O)/C=C/c2ccccc2Cl)n[nH]1 | 56* | -15 | -4 | 18 | 73 | -2
CCOCC(=O)NCc1cnn2ccccc12 | x | x | x | x | -3 | x
O=C(OCc1ccccc1)c1cn(-c2ccccc2)nc1-c1ccncc1 | 104* | -9 | -3 | 3 | -19 | 32
COC(=O)c1c(NC(=O)c2ccc([N+](=O)[O-])o2)sc(Cc2ccc3c(c2)OCO3)c1C | x | x | x | x | -1 | x
SMILES | PfHsp40 rescue | PrP 5UTR inh | PrPC TRFRET | BJeLR viability | PriA SSB inh | Y pestis TopoI
CN1CCN(C2CCN(c3ccc(Nc4nnc(Cl)c(Nc5ccccc5S(C)(=O)=O)n4)c(OC(CF)CF)c3)CC2)CC1 | 329* | -26 | 4 | x | 29 | -32
COc1ccc2cc(C=O)c(OC)nc2c1 | x | x | x | x | 3 | x
Cc1ccc(/C=C2/C(=O)ON=C2c2ccccc2)o1 | 0 | -22 | -10 | 51* | -7 | -13
CC1CCCCC1N(C)C1CCN(C(=O)CNC(=O)/C=C/c2cccc(Cl)c2)CC1 (stereo not drawn) | 0 | -2 | -24 | 90* | -27 | 2
Cc1cc(=O)n(CCNC(=O)Nc2ccc3c(c2)OCCO3)cn1 | x | x | x | x | -2 | x
COc1ccc2c(c1)c[n+](C)c1c3cc(OC)c(OC)cc3ccc21 | x | x | -24 | x | x | x
O=C(Cn1nc(C2CC2)c2cnn(-c3ccccc3)c2c1=O)N1CCOCC1 | x | x | x | x | 11 | x
Cc1ccc(CNC(=O)CSc2ccc(-c3cccs3)nn2)cc1 | 0 | 1 | 8 | 6 | -8 | -9
COC(=O)c1cccc(Nc2ncnc3c2c(C)c(C)n3Cc2ccco2)c1 | x | x | x | x | 30 | x
O=C(NCc1cccnc1)c1ccc2nccnc2c1 | x | x | x | x | 6 | x
N#Cc1ccccc1Sc1ccccc1C(=O)Nc1nc(-c2ccccn2)cs1 | x | x | x | x | 34 | x
Cn1cccc1C(O)CCNC(=O)CCSc1ccccc1 (stereo not drawn) | x | x | x | x | 2 | x
COc1ccc(C(=O)Nc2cccc(/C=C(\CCC(=O)O)c3nc4ccccc4s3)c2)cc1 | 0 | -12 | -6 | 6 | 3 | 15
Cc1ccc(S(=O)(=O)Nc2ccc3ccccc3c2[N+](=O)[O-])cc1 | 408* | -22 | 3 | x | 10 | 0
COc1cccc(CNCCc2c[nH]c3ccccc23)c1OCc1ccc(F)cc1 | 1 | 1 | -1 | 9 | 28 | -1
CCc1oc2ccccc2c1C(=O)c1cc(Br)c(O)c(Br)c1 | 259*! | -11 | 9 | 2 | -3 | -2
COc1cccc(C(=O)Oc2c(CN3CCOCC3)cc(Cl)c3cccnc23)c1 | 0 | -9 | -12 | 6 | 26 | 23
CCOc1cc(N2CCOCC2)c(OCC)cc1NC(=O)COC(=O)c1ccc([N+](=O)[O-])o1 | 82* | -23 | -18 | x | 5 | 0
O=C(NCCCn1ccnc1)Nc1cc(Cl)cc(Cl)c1 | x | x | x | x | 57* | x
Cc1cc([N+](=O)[O-])ccc1NC=C1C(=O)OC(C)(C)OC1=O | x | x | x | x | 11 | x
Cc1noc(C2CN(CC(N)=O)C2)n1 | x | x | x | x | 0 | x
Cc1ccc(Cl)cc1NC(=O)CSc1sc2c(O)cc(=O)[nH]c2c1C#N | 47* | -17 | 10 | 0 | -15 | -1
CS(=O)(=O)N1CCC(C(=O)NCCn2nc(-c3ccc(Cl)cc3)ccc2=O)CC1 | x | x | x | x | 13 | x
CC(Cc1ccccc1)/[N+]([O-])=C\c1ccc(C(F)(F)F)cc1 (stereo not drawn) | 0 | -38 | 0 | 3 | 46* | -2
Cn1c(/C=C/c2ccc([N+](=O)[O-])o2)nc2ccccc2c1=O | 0 | -32 | x | 82* | -4 | -4
